Measured values reported in PubChem BioAssay AID1159580 (chemical genetic matrix, 2015).
Hit rate of the full screen: of about 5,500 compounds, about 2,000 (36%) were called active. About 18% were inconclusive and are not listed. Cut-off read from the data, not from the text of the source: active = normalized growth mostly below about 0.91 (no sharp cut-off); inconclusive = no clear call, values can overlap the other calls; inactive = mostly above about 0.92. This is one part of the list.

Test: chemical genetic growth profiling, strain panel (AID 1159580);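 note: tested at 20 µM; growth read once vehicle control cultures reached saturation at 30 °C; 1 = growth at the plate median or of vehicle wells; lower values mean less growth of the strain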
Details: growth OD

Measured: normalized growth

CCCCN1CCCCC1C(=O)Nc1c(C)cccc1C (configuration not stated)
inactive: S. cerevisiae deletion strains, locus YJR075W, strain HOC1, hits give low values 1 | S. cerevisiae deletion strains, locus YKL009W, strain mrt4, hits give low values 1.01 | S. cerevisiae deletion strains, locus YKL068W, hits give low values 0.991 | S. cerevisiae deletion strains, locus YKL085W, strain MDH1 (second series), hits give low values 1 | S. cerevisiae deletion strains, locus YKL085W, strain MDH1, hits give low values 1 | S. cerevisiae deletion strains, locus YKL160W, strain elf1, hits give low values 0.992 | S. cerevisiae deletion strains, locus YKL190W, strain CNB1, hits give low values 1.01 | S. cerevisiae deletion strains, locus YKR001C, strain vps1, hits give low values 1.01 | S. cerevisiae deletion strains, locus YKR026C, strain gcn3, hits give low values 0.997 | S. cerevisiae deletion strains, locus YKR091W, strain srl3, hits give low values 0.982 | S. cerevisiae deletion strains, locus YLL001W, strain dnm1, hits give low values 0.991 | S. cerevisiae deletion strains, locus YLL026W, hits give low values 0.998 | S. cerevisiae deletion strains, locus YLL041C, strain sdh2, hits give low values 0.991 | S. cerevisiae deletion strains, locus YLR027C, strain aat2, hits give low values 0.991 | S. cerevisiae deletion strains, locus YLR039C, strain RIC1, hits give low values 1.01 | S. cerevisiae deletion strains, locus YLR058C, strain SHM2, hits give low values 1.01 | S. cerevisiae deletion strains, locus YLR102C, strain apc9, hits give low values 0.994 | S. cerevisiae deletion strains, locus YLR113W, strain HOG1, hits give low values 0.991 | S. cerevisiae deletion strains, locus YLR221C, strain rsa3, hits give low values 0.996 | S. cerevisiae deletion strains, locus YLR258W, strain gsy2, hits give low values 0.992 | S. cerevisiae deletion strains, locus YLR262C, strain YPT6 (second series), hits give low values 0.998 | S. cerevisiae deletion strains, locus YLR262C, strain YPT6, hits give low values 1.06 | S. cerevisiae deletion strains, locus YLR268W, strain sec22, hits give low values 0.943 | S. cerevisiae deletion strains, locus YLR320W, strain mms22, hits give low values 1.01 | S. cerevisiae deletion strains, locus YLR330W, strain CHS5, hits give low values 1.01 | S. cerevisiae deletion strains, locus YLR342W, strain FKS1 (second series), hits give low values 1.03 | S. cerevisiae deletion strains, locus YLR342W, strain FKS1, hits give low values 0.973 | S. cerevisiae deletion strains, locus YLR357W, strain rsc2, hits give low values 0.982 | S. cerevisiae deletion strains, locus YLR370C, strain arc18, hits give low values 0.998 | S. cerevisiae deletion strains, locus YLR371W, strain rom2, hits give low values 0.99 | S. cerevisiae deletion strains, locus YLR384C, strain iki3, hits give low values 0.997 | S. cerevisiae deletion strains, locus YLR418C, strain cdc73, hits give low values 0.993 | S. cerevisiae deletion strains, locus YML016C, strain PPZ1, hits give low values 1.02 | S. cerevisiae deletion strains, locus YML032C, strain rad52, hits give low values 0.982 | S. cerevisiae deletion strains, locus YML120C, strain ndi1, hits give low values 0.973 | S. cerevisiae deletion strains, locus YML124C, strain tub3, hits give low values 0.993 | S. cerevisiae deletion strains, locus YMR058W, strain fet3, hits give low values 0.979 | S. cerevisiae deletion strains, locus YMR078C, strain ctf18, hits give low values 0.99 | S. cerevisiae deletion strains, locus YMR125W, strain sto1, hits give low values 0.982 | S. cerevisiae deletion strains, locus YMR129W, hits give low values 0.992 | S. cerevisiae deletion strains, locus YMR205C, strain PFK2, hits give low values 1.01 | S. cerevisiae deletion strains, locus YMR223W, strain ubp8, hits give low values 1.01 | S. cerevisiae deletion strains, locus YMR231W, strain pep5, hits give low values 0.996 | S. cerevisiae deletion strains, locus YMR263W, strain SAP30, hits give low values 1.01 | S. cerevisiae deletion strains, locus YMR307W, strain GAS1, hits give low values 1.05 | S. cerevisiae deletion strains, locus YNL067W, strain RPL9B, hits give low values 1.01 | S. cerevisiae deletion strains, locus YNL071W, strain lat1, hits give low values 0.984 | S. cerevisiae deletion strains, locus YNL128W, strain TEP1, hits give low values 1.02 | S. cerevisiae deletion strains, locus YNL153C, strain GIM3, hits give low values 1.01 | S. cerevisiae deletion strains, locus YNL183C, strain NPR1, hits give low values 0.948 | S. cerevisiae deletion strains, locus YNL209W, strain ssb2, hits give low values 0.976 | S. cerevisiae deletion strains, locus YNL233W, strain BNI4, hits give low values 1 | S. cerevisiae deletion strains, locus YNL248C, strain rpa49, hits give low values 0.959 | S. cerevisiae deletion strains, locus YNL250W, strain rad50, hits give low values 1 | S. cerevisiae deletion strains, locus YNL271C, strain bni1, hits give low values 0.985 | S. cerevisiae deletion strains, locus YNL298W, strain CLA4, hits give low values 1 | S. cerevisiae deletion strains, locus YNL307C, strain MCK1, hits give low values 0.993 | S. cerevisiae deletion strains, locus YNL322C, strain KRE1 (second series), hits give low values 0.986 | S. cerevisiae deletion strains, locus YNL322C, strain KRE1, hits give low values 1.01 | S. cerevisiae deletion strains, locus YNR049C, strain mso1, hits give low values 0.993 | S. cerevisiae deletion strains, locus YNR052C, strain pop2, hits give low values 0.99 | S. cerevisiae deletion strains, locus YOL006C, strain TOP1, hits give low values 1.02 | S. cerevisiae deletion strains, locus YOL012C, strain htz1 0.897 | S. cerevisiae deletion strains, locus YOL147C, strain pex11, hits give low values 0.987 | S. cerevisiae deletion strains, locus YOR001W, strain rrp6, hits give low values 0.991 | S. cerevisiae deletion strains, locus YOR061W, strain CKA2, hits give low values 1.02 | S. cerevisiae deletion strains, locus YOR069W, strain VPS5, hits give low values 1.01 | S. cerevisiae deletion strains, locus YOR070C, strain gyp1, hits give low values 0.996 | S. cerevisiae deletion strains, locus YOR080W, strain dia2, hits give low values 0.979 | S. cerevisiae deletion strains, locus YOR083W, strain WHI5, hits give low values 1 | S. cerevisiae deletion strains, locus YOR106W, strain vam3, hits give low values 0.969 | S. cerevisiae deletion strains, locus YOR136W, strain idh2, hits give low values 0.993 | S. cerevisiae deletion strains, locus YOR144C, strain elg1, hits give low values 0.993 | S. cerevisiae deletion strains, locus YOR184W, strain ser1, hits give low values 0.986 | S. cerevisiae deletion strains, locus YOR231W, strain MKK1, hits give low values 0.974 | S. cerevisiae deletion strains, locus YOR265W, strain rbl2, hits give low values 0.987 | S. cerevisiae deletion strains, locus YOR270C, strain vph1, hits give low values 0.985 | S. cerevisiae deletion strains, locus YOR290C, strain snf2, hits give low values 0.977 | S. cerevisiae deletion strains, locus YOR316C, strain cot1, hits give low values 0.989 | S. cerevisiae deletion strains, locus YPL051W, strain arl3, hits give low values 0.998 | S. cerevisiae deletion strains, locus YPL055C, strain LGE1, hits give low values 1.03 | S. cerevisiae deletion strains, locus YPL078C, strain atp4, hits give low values 0.978 | S. cerevisiae deletion strains, locus YPL106C, strain sse1, hits give low values 0.962 | S. cerevisiae deletion strains, locus YPL240C, strain hsp82, hits give low values 0.982 | S. cerevisiae deletion strains, locus YPL241C, strain CIN2, hits give low values 1.01 | S. cerevisiae deletion strains, locus YPL256C, strain CLN2, hits give low values 0.958 | S. cerevisiae deletion strains, locus YPR119W, strain clb2, hits give low values 0.987 | S. cerevisiae deletion strains, locus YPR141C, strain kar3, hits give low values 0.985 | S. cerevisiae deletion strains, locus YPR163C, strain tif3, hits give low values 0.992 | S. cerevisiae deletion strains, locus YPR167C, strain met16, hits give low values 0.991 | S. cerevisiae deletion strains, strain wtn01, hits give low values 0.98 | S. cerevisiae strains, strain wild type, hits give low values 1.02
